The target in the test is Glucose transporter (Leishmania mexicana) (UniProt O61059). Briefly: ST_JUDE_LEISH: Cytotoxicity at 2uM final concentration against transgenic Leishmania Mexicana promastigotes LmGT2 that are glucose transport deficient and complemented with the L. Mexicana glucose transporter 2. Activity is measured by DNA content using SYBR green in vitro. The test is classed as functional.
Take `Nc1ccc(-c2nc3cc(Cc4ccc5[nH]c(-c6ccc(N)cc6)nc5c4)ccc3[nH]2)cc1`: the inhibition is -2.11%. Then `CCCC(C)NC(=O)[C@H](Cc1ccccc1)NC(=O)c1ccc(O)c(-c2ccc(OC)cc2)c1` (stereo not given in full), with 3.9%; and `CC(=O)Nc1cccc(Nc2nccc(-c3c(-c4cccc(NC(=O)c5c(F)cccc5F)c4)nn4ncccc34)n2)c1`, with 1.53%; and `COc1ccc2nccc([C@@H](O)CN3CCC(NCc4nc5c([N+](=O)[O-])cccc5[nH]4)CC3)c2c1`, with 1.31%.

In the case of `O=C(NCc1ccc(F)cc1)Nc1cccc(-c2ccc(-c3nc4cc(F)ccc4[nH]3)cc2)c1`, the inhibition came to 7.37%. Then `CC1(C)N=C(N)N=C(NOCc2ccc(Cl)c(Cl)c2)N1`, with 1.84%. Then `CCn1c(Sc2ccc([N+](=O)[O-])c(C#N)c2)nnc1-c1ccc(Cl)cc1`, with 12.8%; and `COc1ccc2ccccc2c1CCCCN1CCN(CC(c2ccc(F)cc2)N2CCN(C(C)C)CC2)CC1` (stereo not given), with 12.3%; and `OCCNc1nc(Nc2cccc(O)c2)nc2ccccc12`, with 4.01%. Turning to `Oc1cccc(-c2nc(-c3ccccc3)c(-c3ccc4oc5ccc(-c6[nH]c(-c7cccc(O)c7)nc6-c6ccccc6)cc5c4c3)[nH]2)c1`, the inhibition turned out to be 2.11%. Then `CCN(CC)C(=S)N/N=C1/C(=O)Nc2c(C)cccc21`, with 1.52%. Under `Cn1cnc2c(Nc3ccncc3)nc(-c3ccc4ccccc4c3)nc21` stands -0.56%; under `Cc1nc2ccccc2n1C1CC2CCC(C1)N2CCCC1(c2ccccc2)CCN(C(=O)OCc2ccccc2)CC1` (stereo not given), 2.57%; under `CN(c1ccc(NC(=O)Nc2cc(C(C)(C)C)on2)cc1)c1ccnc(NCCN2CCOCC2)n1`, 5.4%. Under `COc1ccc2nc(NC(N)=NC(=O)Nc3ccccc3)nc(C)c2c1` stands 0.15%.

In the case of `CC12CCC(C(=O)N(CC(O)Cn3c4ccc(Cl)cc4c4cc(Cl)ccc43)C1=O)C2(C)C` (stereo not given), the inhibition was found to be 0.38%. Under `CC(C)(C)c1ccc(CNC(=O)c2cc(CNC3CCC(N)CC3)ccc2O)cc1` (stereo not given) stands 0.99%; under `Cc1ccc(C2CCN(CCCCNC(=O)c3ccc(NC(=O)c4ccc(Cl)cc4)cc3)CC2)c(OCC(F)(F)F)c1`, 0.66%; under `CCCCCCn1c2c(c(=N)c3c1CCC3)CCC2`, 83.1%. Then `Cc1cc(F)ccc1Nc1nc(N(C)c2ccccc2)c2cccc(OCCO)c2n1`, with 4.48%; and `CNc1cc(-c2ccc3ccnc(N)c3c2)nc(N)n1`, with -3.58%. `Cc1cc(N[C@@H](CC(C)C)C(=O)NCc2cccc(F)c2)nc(Nc2ccccc2)n1`: the inhibition was 1.1%. Under `CCc1cc2c(Sc3nc4ccccc4[nH]3)ncnc2s1` stands -0.12%. Then `COc1ccc(CNCc2ccc(-c3ccc(-c4nc5cccc(C)c5[nH]4)s3)cc2)cc1`, with 12.6%. Then `O=C(O[C@H]1CN[C@H](C#Cc2cc3ncnc(Nc4ccc5c(ccn5S(=O)(=O)c5cccs5)c4)c3s2)C1)N1CCOCC1`, with 10.6%; and `Nc1nccc2ccc(OC3CCCCC3)cc12`, with 1.91%. Turning to `Cc1cccc2nc(-c3cccc(-c4ccc(NC(=O)COC(C)C)cc4)c3)[nH]c12`, the inhibition is -2.12%. Then `Fc1ccc2[nH]c(-c3ccc(-c4ccc(CNCCN5CCNCC5)cc4)cc3)nc2c1`, with 0.99%; and `Cc1ccc2[nH]c(-c3cc(-c4ccc(OCc5ccccc5)cc4)cnc3N)nc2c1`, with -0.31%; and `COc1ccccc1C(=O)N1CCN(Cc2cccs2)CC1`, with 9.06%. Then `OC1CCC(Nc2ccc3ncc(-c4ccc(Cl)cc4)n3n2)CC1` (stereo not given), with 4.08%; and `CN1CCc2ccc(NC(=O)Nc3cccc(C(=O)c4ccccc4)c3)cc2C1`, with 1.86%.

For the molecule `CC(=O)N(Cc1nc(-c2cc(C(F)(F)F)cc(C(F)(F)F)c2)cs1)c1c(C)cccc1C`, the inhibition turned out to be 4.36%.

`COc1ccc(C2=CCN(c3ccc(Cl)c(Cl)c3)C2=O)cc1OCCN1CCCCC1`: the inhibition was -4.01%. Then `CN(CCc1ccccc1)c1ncc(-c2ccccc2CNCc2ccccc2O)cn1`, with 2.23%; and `COc1ccccc1CCN1CCC(CN(C)Cc2ccc(O)c(Cl)c2)CC1`, with 4.27%; and `COc1ccc2c(NN=Cc3ccccc3Cl)ccnc2c1`, with 4.32%. As to `CC(C)(C)c1ccc(CNC(=O)/C=C/c2ccc(-c3nc4cc(C(C)(C)C)ccc4[nH]3)cc2)cc1`, the inhibition came out at 4.02%. Under `COC(=O)c1noc(C)c1I` stands 0.59%; under `CCN1CCc2c1cc(C(=O)N[C@@H](Cc1ccccc1)[C@H](O)CNC(C)(C)c1cccc(C(F)(F)F)c1)cc2N1CCCCS1(=O)=O`, 2.66%.

The record behind these values is ChEMBL document CHEMBL3433997, “St. Jude Leishmania screening dataset” (2016).
